This passage reports Inhibition results from ChEMBL document CHEMBL1157539, “Thousands of chemical starting points for antimalarial lead identification” (Nature, 2010).

Common to all, as to format: functional
In assay [1] the test system is Plasmodium falciparum. The experiment in a line: GSK_TCMDC: Inhibition of Plasmodium falciparum 3D7 in whole red blood cells, using parasite LDH activity as an index of growth. Test compounds present at 2uM.
Assay [2] deals with Plasmodium falciparum. The experiment in a line: GSK_TCMDC: Inhibition of Plasmodium falciparum Dd2 in whole red blood cells, using parasite LDH activity as an index of growth. Test compounds present at 2uM.
In assay [3] the test system is HepG2. Briefly: GSK_TCMDC: Percent inhibition of human HepG2 cell line. Test compounds present at 10uM.

As a reminder, the Inhibition is the percentage by which the read-out fell short of the control. Low values mean little suppression, high ones strong suppression. Regarding `COc1ccc2ncc(F)c(CCN3CC[C@@H](CNCc4cc(C)c5c(c4)OCCO5)C3)c2n1.Cl`, the Inhibition worked out at 98% in assay [1], 44% in assay [2] and 22% in assay [3].
The matching figures for `COc1ccc(Nc2nccc(-c3ccc4c(-c5ccsc5)cnc(N)c4c3)n2)cc1`: 100%, 98% and 38%.
The matching figures for `O=C(COc1ccc(C(=O)c2ccccc2)cc1)Nc1nccs1`: 94%, 18% and 0%.
The matching figures for `Cc1nc(-c2ccc(-c3ccc(C(=O)Nc4ccc(C(C)C)c(OCCN(C)C)c4)cc3)c(C)c2)no1.O=C(O)C(=O)O`: 99%, 45% and 49%.
As to `COc1ccc2nccc([C@@H](O)CN3CCC(NCc4cnc5c(c4)NC(=O)CS5)CC3)c2c1.O=C(O)C(=O)O`, the figures for the Inhibition in assay [1], in assay [2] and in assay [3] were 87%, 29% and 0%, respectively.
`COc1ccc(NC(=O)/C=C/c2ccccc2Cl)cc1OCCN1CCC(c2nc3ccccc3[nH]2)CC1.Cl`: the Inhibition in assay [1] is reported as 92%; in assay [2], 16%; in assay [3], 35%.
For `CCN(CC)CCN(Cc1ccc(-c2ccc(Cl)cc2)cc1)C(=O)Cn1c(CCc2cccc(F)c2F)nc(=O)c2ccccc21.O=C(O)C(O)C(O)C(=O)O`, in that order: 100%, 75% and 45%.
For `CCc1nc2nc(C)cc(Nc3ccc4c(c3)OCCO4)n2n1`, in that order: 88%, 55% and 8%.
For `CCN(CC)CCN(Cc1ccc(-c2ccc(C(F)(F)F)cc2)cc1)C(=O)Cn1c(CCc2ccc(F)c(F)c2)nc(=O)c2ccccc21.O=C(O)C(O)C(O)C(=O)O`, in that order: 99%, 62% and 31%.
Regarding `COc1ccc(NC(=O)/C=C/c2ccccc2Cl)cc1OCCN1CCC(O)(c2ccc(Cl)c(C(F)(F)F)c2)CC1.Cl`, the Inhibition stood at 100% in assay [1], 9% in assay [2] and 37% in assay [3].
The matching figures for `CC(C)(C)COC(=O)c1ccc(NC(=O)N[C@@H](Cc2ccc(O)cc2)C(=O)NC2CCN(Cc3ccc(O)cc3)C2)cc1.O=C(O)C(F)(F)F` (stereo partly drawn): 94%, 21% and 3%.
With `O=C(NCCCCN1CCC(c2c[nH]c3ccccc23)CC1)c1sc(-c2ccc(C(F)(F)F)cc2)nc1CO`, the Inhibition in assay [1] is on record as 94%; in assay [2], 3%; in assay [3] it was 34%.
`CCCc1ccc(Nc2nc(C)cc(N(CC)CCCN3CCCCC3)n2)cc1.O=C(O)C(F)(F)F`: the Inhibition in assay [1] is 100%; in assay [2], 95%; in assay [3] it was 48%.
As to `CC(C)(C)C1CCc2nc(N)nc(N)c2C1.Cl` (stereo not drawn), the Inhibition stood at 94% in assay [1], 38% in assay [2] and 69% in assay [3].
For `Cn1nc(-c2ccc(NC(=O)Nc3cc(C(F)(F)F)cc(C(F)(F)F)c3)c(F)c2)c2cnc(NCCN3CCOCC3)nc21.O=C(O)C(F)(F)F`, in that order: 94%, 37% and 43%.
The matching figures for `CN(C)c1ccc(C2(c3ccccc3)N=C(N)N(CCCc3ccccc3)C2=O)cc1.O=C(O)C(F)(F)F` (stereo not drawn): 99%, 97% and 4%.
The matching figures for `Cc1[nH]c(C)c(-c2ccc(-c3cccc(Cl)c3)nc2)c(=O)c1Br`: 96%, 96% and 10%.
As for `O=C(Cc1ccc(Cl)cc1)Nc1cc(Cl)ccc1Cn1cnc(N2CCNCC2)cc1=O.O=C(O)C(F)(F)F`, the Inhibition in assay [1] was 97%; in assay [2], 2%; in assay [3], 9%.
Turning to `CC(C)Cn1cc(C2CCN(CCN3CCC(CNC(=O)c4ccc(-c5ccc(C#N)cc5)cc4)CC3)CC2)c2ccccc21`, the Inhibition in assay [1] came out at 100%; in assay [2] it was 98%; in assay [3], 28%.
As to `O=C(O)C(F)(F)F.O=c1cc(NCCCNCc2cn(S(=O)(=O)c3ccccc3)c3ccccc23)[nH]c2ccccc12`, the Inhibition in assay [1] is 91%; in assay [2], 29%; in assay [3] it was 17%.
Consider `O=C(/C=C/c1ccc(Cl)c(Cl)c1)NCCCCCN1CCC(NC(=O)Nc2ccc(F)c(F)c2)CC1`, for which the Inhibition in assay [1] is listed as 99%; in assay [2] it was 4%; in assay [3] it was 24%.
The matching figures for `CC(=O)Nc1[nH]c(-c2ccccc2)nc1C(N)=O`: 99%, 0% and 10%.
The matching figures for `CCOc1ccc2ccccc2c1CNCCCCCCNCc1c(OCC)ccc2ccccc12.CS(=O)(=O)O`: 100%, 89% and 100%.
`OCCCCCCNc1nc(NCc2ccccc2-c2ccc(C(F)(F)F)cc2)nc(N2CCNCC2)n1`: the Inhibition in assay [1] is recorded as 89%; in assay [2], 16%; in assay [3], 13%.
For `CCCCCCCCNc1c2ccc(Cl)cc2nc2ccc(OC)cc12.Cl`, in that order: 89%, 96% and 11%.
The matching figures for `Cc1cccc2nc(-c3cccc(-c4ccc(NC(=O)CCc5c[nH]cn5)cc4)c3)[nH]c12`: 100%, 92% and 3%.
